The record followed here is PubChem BioAssay AID1578 (Sanford-Burnham Center for Chemical Genomics, 2009).

The structures appear in SMILES notation. “And” between values parts separate entries of the source, which are not always exact repeats. Equal entries are not always repeated. The campaign covered roughly 290,000 compounds. About 3,000 (1%) were called active. Shown is part of a subset that was picked to be rich in actives. A number with no mark means an inactive call. Rule as the data show it: active = inhibition mostly above about 36% (no sharp cut-off); inactive = mostly below about 34%.

The assay can be described thus: inhibition of NOD1-driven NF-kB reporter – cell-based, luminescence, uHTS, primary screen (AID 1578).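 Also: HEK-293T reporter cells stimulated with the NOD1 agonist gamma-tri-DAP.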 The settings on record: NOD1-driven NF-kB luciferase reporter cells, at 4 µM, stronger effect = higher value. (In general: A reporter such as luciferase makes a cellular process visible.)
As to `Cc1ccc(OCC(=O)NNC(=O)CSc2ncc(C#N)c(N)n2)cc1`, the inhibition is -22.7%. The result for `C=CCNC(=S)N1CCC(C(=O)c2ccc(F)cc2)CC1` reads -20.4%; that for `CC1(C)Cc2ccccc2-c2nc3n(c(=O)c21)CCS3`, -12.8%. In the case of `CCOC(=O)c1c(C)sc2c1N(C(=O)CCl)c1cc(Cl)ccc1S2`, the inhibition was 55.3% (active).

On to `CN(C1CCCCC1)C(CNS(=O)(=O)c1ccc(Cl)cc1)c1ccccc1` (centres undefined), for which the inhibition was -15.5%.

As for `CCOC(=O)c1[nH]ncc1CN1CCCC(C(=O)c2ccc(C(C)(C)C)cc2)C1` (centres undefined), the inhibition is -29.3%. The result for `O=C(CN1C(=O)CCSc2ccc(S(=O)(=O)N3CCCC3)cc21)Nc1ccccc1Cl` reads -4.7%; that for `Cn1c(=O)c2c(nc(Oc3ccccc3)n2C)n(C)c1=O`, 9.4% and -13.9%. The result for `O=C(/C=C/c1cccc(OCc2ccccc2)c1)c1cccnc1` reads 36.4%; that for `CCCOC(=O)c1ccc(Cl)c(NC(=O)c2ccc(-c3ccccc3)cc2)c1`, 3.5%; that for `C=CCSc1nc(C)c(CC=C)c(=O)[nH]1`, -34.6%. As to `O=C(CSc1ccc2c(c1)OCCO2)Nc1ccc(N2CCOCC2)cc1`, the inhibition was -37.2%. The result for `COc1ccc(NC(=O)CS(=O)(=O)c2ccc(F)cc2)cc1` reads -5.8%; that for `COC(=O)c1sc(=S)n(Cc2ccccc2)c1C`, 5%. Under `COc1ccc(/C=C/c2cc(C(F)(F)F)[nH]c(=O)n2)cc1OC` stands 44.3%; under `CCOC(=O)c1cnn(-c2nc(C)nc3sc4c(c23)CCC4)c1N`, -33%. The result for `CCOC(=O)c1ccc(N2C(=O)C=CC2=O)cc1` reads 80.8% (active); that for `COc1ccc(C2/C(=C(/O)c3ccccc3)C(=O)C(=O)N2C)cc1` (centres undefined), -38.6%; that for `Cc1ccccc1-c1nc(CS(=O)CC(=O)NC(C)CCc2ccccc2)c(C)o1` (centres undefined), 19.2%.

For `O=C1C2C3C=CC(C3)C2C(=O)N1c1ccncc1` (centres undefined), the inhibition is 29.4%. In the case of `COc1ccc(Cl)cc1NC(=O)CN1C(=O)CSC1=O`, the inhibition is -3.2%. The result for `C=CCSC1=NN2CCS(=O)(=O)N=C2S1` reads -14.6%. The result for `CNC(=S)N(CCc1c(C)[nH]c2ccc(C)cc12)Cc1cccnc1` reads -9%.

For the compound `O=C(CSc1nnnn1-c1ccccc1)Nc1ncc(Cc2cccc(Cl)c2Cl)s1`, the inhibition was -16.9%. In the case of `COc1ccc(-c2oc(NC(C)=O)c(C#N)c2-c2ccc(OC)cc2)cc1`, the inhibition was 11.7%. The result for `O=[N+]([O-])c1ccc(Cl)c(/C=N/n2c(COc3ccccc3)n[nH]c2=S)c1` reads -22%; that for `COc1ccc(NC(=O)CCn2cc(C)c3ccccc32)cc1`, -5.7%.

On to `CCOC(=O)C1CCN(CC(O)COCc2ccc(Cl)cc2)CC1` (centres undefined), for which the inhibition was -12.3%. The result for `CCOC(=O)c1[nH]ncc1CN1CCN(Cc2ccccc2)C(CCO)C1` (centres undefined) reads -20.2%. Consider `O=C(O)CSc1nnc(-c2ccc(Cl)cc2Cl)n1-c1ccc(Br)cc1`, for which the inhibition is 14.7%.

Regarding `O=C(c1ccc(CSc2ccc(Cl)cc2)cc1)N1CCCC1`, the inhibition is -3.6%.

In the case of `CC(C)N1C(=O)/C(=C\c2nc3ccccc3c(=O)[nH]2)c2ccccc21`, the inhibition is 105% (active). As for `O=C(/C=C/c1ccccc1)NC1CCS(=O)(=O)C1` (centres undefined), the inhibition is -20%. Under `CCOc1cccc2c1OC1(C)CC2NC(=O)N1c1cccc(C(=O)N2CCN(c3ccccn3)CC2)c1` (centres undefined) stands 76.5% (active).

On to `COc1cccc(/C=N/c2oc(-c3ccccc3)cc2C#N)c1O`, for which the inhibition was -11%. The result for `CS(=O)(=O)N(CC(=O)N1CCCCC1)C1CCCCC1` reads 9.1%; that for `O=C(NC(N1CCOCC1)C(Cl)(Cl)Cl)c1ccc(F)cc1` (centres undefined), -23.2%; that for `Cc1ccc(S(=O)(=O)c2nc(S(=O)(=O)c3ccccc3)sc2N2CCN(CCO)CC2)cc1`, 18%.

With `Cc1cc(OCC(=O)Nc2ccncc2)ccc1Cl`, the inhibition was 27.1%. For `CCOC(=O)Cc1cc(=O)n2[nH]cc(-c3cccc(Br)c3)c2n1`, the inhibition is 27.2%. Under `COc1ccccc1NC(=O)CS(=O)(=O)c1cn(CC(=O)N(C(C)C)C(C)C)c2ccccc12` stands -1.2%. The result for `Cc1ccc(NC(=O)c2ccc(CN3CCc4ccccc4C3)cc2)cc1` reads 42.4%; that for `N#Cc1c(C(F)(F)F)cc(-c2ccc(Cl)cc2)[nH]c1=O`, 54.2% (active). As for `O=c1c(Cc2ccc(F)cc2)c(O)ccn1C1CCCCC1`, the inhibition was -17.4%. Turning to `CC1=CC(C)(C)Nc2ccc(OC(=O)c3ccco3)cc21`, the inhibition is 98.8% (active). Under `COc1ccc(C2C(C#N)=C(N)OC3=C2C(=O)CCC3)cc1Cn1nc(C)c([N+](=O)[O-])c1C` (centres undefined) stands -8.7%; under `COCCCn1c(SCc2ccc(OC)cc2)nc2cc(OC)c(OC)cc2c1=N`, -11.5%. The result for `CC(C)c1ccccc1NC(=O)COC(=O)c1c2c(nc3ccccc13)CCN(Cc1ccccc1)C2` reads 29.8%; that for `COc1ccc(C=O)cc1Cn1ccnc1`, -23%.

Take `COc1ccc(C(=O)N2CCC(C(=O)c3c(C)cc(C)cc3C)CC2)cc1`: the inhibition was -8.8%. As to `CC1CN=C(N(C(=O)Nc2ccccc2)c2ccc(F)cc2)S1` (centres undefined), the inhibition was 1.6%.

Take `O=C1NCCc2c1[nH]c1c(Cl)ccc(Cl)c21`: the inhibition is 79.2% (active). The result for `CCNC(=S)N(Cc1ccc2c(c1)OCO2)C1CC(=O)N(c2ccc(F)cc2)C1=O` (centres undefined) reads -9.3%.

Consider `CN(C)c1ccc(/C=C/c2ccc3c4ccccc4ccc3[n+]2-c2ccccc2)cc1`, for which the inhibition was 71.6% (active). The result for `O=C(NNC(=O)c1cc(Br)ccc1Cl)c1csc(N2CCOCC2)n1` reads -14.6%; that for `OCCSc1nc(N2CCOCC2)nc(N2CCOCC2)n1`, -22.8%; that for `O=C(O)c1cc(-c2ccc(Cl)cc2)n(-c2ccccc2)n1`, -29.5%. For `COc1ccc(C(=O)ON=C2CCN(C)CC2)cc1`, the inhibition is -31.9%. Turning to `CC1=CS/C(=C(/C#N)C(=O)NCc2ccco2)N1c1ccccc1`, the inhibition was 4%.

In general, inhibition refers to the change of the read-out against control, counted positive when it falls.
